We go through eight compounds from PubChem BioAssay (NCI).

Common to all, as to assay: NCI-60 one-dose screen, 48 h (100 = growth as untreated, 0 = no growth, -100 = all killed)
Common to all, as to conditions: 10 µM unless noted

Test [1] deals with HCT-15 colon.
Test [2] concerns SNB-75 CNS.
The test system of test [3] is SNB-19 CNS.
Test [4] relates to U251 CNS.
Test [5] concerns PC-3 prostate.
The test system of test [6] is SK-MEL-5 melanoma.
Test [7] relates to UACC-62 melanoma.
Test [8] deals with LOX IMVI melanoma.
The test system of test [9] is SK-MEL-28 melanoma.
Test [10] deals with SK-MEL-2 melanoma.
The subject of test [11] is EKVX NSCLC.
The subject of test [12] is SN12C renal.
Test [13] relates to UO-31 renal.
Test [14] relates to TK-10 renal.
Test [15] relates to ACHN renal.
In test [16] the test system is CAKI-1 renal.
The test system of test [17] is A498 renal.
In test [18] the test system is CCRF-CEM leukemia.
Test [19] concerns MOLT-4 leukemia.
Test [20] has as its system HT29 colon.

About 83,000 compounds went through this panel and 20% of them were active in at least one assay; those are over-represented in the sample as a whole.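 Single-concentration screen, 48 h exposure, 96-well plates. Endpoint: percent growth. Below 10 = active.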 A number with no mark means an inactive call. Calls of active or inactive are those of the source.

Regarding `Cc1cc(C(=O)Nc2ccc3cc(CN4CCOCC4)ccc3n2)c(C)n1-c1ccccc1`, the growth in test [1] is 40.4%; in [2], 15.5%; in test [3] it was 77%; in test [4], 46.3%; in [5], 4.55% (active); in test [6] it was -38.1% (active). Besides, the growth in [7] was 7.01% (active); in test [8], 24.2%; in test [9], 27.9%; in test [10], 16.6%; in test [11], 44.9%; in test [12] it was 73%. Moreover, the growth is 53.3% in [13]; 70.4% in test [14]; 50.5% in test [15]; 49.7% in test [16]; 79.8% in test [17]; 8.79% (active) in test [18]. The growth in [19] was -17.4% (active).
On to `CC(=O)Nc1c(Cl)cc2c(c1Cl)Cc1ccccc1-2`, for which the growth was 99.9% in test [1]; 94.7% in [2]; 101% in test [3]; 92.4% in [4]; 86.9% in test [5]; 97.3% in [6]. Moreover, the growth in test [7] was 84.8%; in test [8], 87.9%; in [9] it was 124%; in [10], 93.8%; in [11], 64.3%; in [12], 90.9%. Moreover, the growth in test [13] was 69.2%; in test [14], 115%; in test [15] it was 100%; in test [16], 86.1%; in test [17], 93.7%; in [18] it was 102%. Further, the growth in test [19] is 93%.
On to `CC(NC(N)=S)c1ccccc1` (centres undefined), for which the growth in [1] is 104%; in test [2], 95.1%; in test [3], 102%; in test [4], 105%; in test [5], 108%; in test [6] it was 99.6%. The growth in test [7] was 101%; in test [8] it was 85%; in test [9], 110%; in test [10], 120%; in [11], 103%; in test [12], 98.3%. The growth in [13] is 93.2%; in test [14], 99%; in test [15] it was 108%; in test [16], 104%; in [17] it was 98.1%; in test [18], 129%. In addition, the growth in test [19] is 98.8%.
In the case of `O=C(CSc1nnc(-c2cc(-c3ccccc3)nc3ccccc23)o1)c1ccc(Br)cc1`, the growth was 109% in [1]; 97.4% in [2]; 93.2% in test [3]; 98.2% in test [4]; 107% in [5]; 103% in [6]. The growth in test [7] was 94.8%; in test [8] it was 101%; in test [9] it was 113%; in test [11] it was 107%; in test [12] it was 98%; in test [13] it was 83.1%. Also, the growth in test [15] is 107%; in [16], 91.2%; in test [17], 102%; in [18] it was 105%; in [19] it was 104%.
For `O=C1/C=C/[C@@H](O)[C@@H]2C[C@@H](O)C[C@H]2/C=C/CCC[C@H](CO)O1`, the growth in test [1] is 26.2%; in test [2], 35.7%; in test [3], 48.8%; in test [4] it was 24.1%; in test [5], 39.5%; in test [6], -88% (active). Also, the growth in [7] is 15.8%; in test [8] it was -44.8% (active); in [9], -18.8% (active); in test [11], 36.4%; in test [12], 43.9%; in test [13], 11.2%. The growth is 19.8% in test [15]; 17.9% in test [16]; -30.3% (active) in [17]; 22.3% in [18]; -16.9% (active) in [19].
On to `N#Cc1c(-c2ccccc2)cc(-c2ccccc2)n(CCCCC(=O)O)c1=O`, for which the growth in test [1] is 71.3%; in test [20], 99.8%; in [3] it was 96.1%; in test [4], 93.3%; in [5], 93.1%; in [6], 93.7%. The growth was 88.2% in [8]; 89.5% in [9]; 96.6% in test [10]; 89.4% in test [11]; 96.8% in test [12]; 86% in test [13]. The growth in [14] was 99.9%; in [15], 100%; in [16], 86.8%; in test [18], 87.7%; in [19], 107%.
Turning to `Cn1cc(NC(=O)Nc2cc(C(=O)O)n(C)c2)cc1C(=O)O`, the growth was 113% in [1]; 103% in [2]; 118% in test [3]; 100% in [4]; -76.4% (active) in test [5]; 93.6% in test [6]. In addition, the growth in test [7] was 90%; in test [8], 98.1%; in test [9], 121%; in test [10], 97.8%; in [11] it was 114%; in test [12] it was 89.6%. Also, the growth in test [14] is 107%; in test [15], 104%; in test [16], 99.3%; in [17] it was 109%; in test [18], 103%; in test [19] it was 85.9%.
Regarding `Cc1onc(-c2ccccc2Cl)c1C(=O)N[C@@H]1C(=O)N2[C@@H]1SC(C)(C)[C@@H]2C(=O)O`, the growth in [1] was 106%; in test [2], 103%; in test [3] it was 105%; in [4] it was 98.4%; in [5], 98.3%; in test [6] it was 101%. For the same compound, the growth was 99.5% in [7]; 99.9% in test [8]; 117% in test [9]; 110% in test [10]; 104% in test [11]; 103% in test [12]. For the same compound, the growth in test [13] was 80.4%; in test [15] it was 104%; in test [16], 96.6%; in test [17], 114%; in test [18], 96.6%; in test [19], 90.5%.
